Rab9 prom act: qHTS Assay for Rab9 Promoter Activators | Huh7 Rab9 promoter-luciferase reporter, luminescence, 24 h | Potency, µM (doses to about 9.22 µM), most hits filed as activators | 2.8% of 320,000 active | AID 485297, 2010; also: nearly all actives have a fitted effect of over 60% in size
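Luminescence from Amplite-detected luciferase (10 minutes, ambient) reports Rab9 promoter activation. Before that, stable Rab9-luciferase Huh7 cells (1500/well, reduced-serum OP-MEM I plus 10% FBS) were exposed to compound for 24 hours at 37C.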
ELG1 genotox: qHTS screen for small molecules that induce genotoxicity in human embryonic kidney (HEK293T) cells expressing luciferase-tagged ELG1. HEK293T ELG1-luciferase reporter, luminescence, 16 h. Potency, µM (top dose mostly 46 µM), actives largely listed as activators. 1.3% of 330,000 active. AID 504466, 2011; also: nearly all actives have a fitted effect of over 60% in size
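HEK293T cells expressing luciferase-tagged ELG1 were exposed to compound or DMSO vehicle for 16 hr at 37 °C and 5% CO2. Luciferase activity was then measured with ONE-Glo after 30 min at room temperature.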
NPC1 prom act: qHTS Assay for NPC1 Promoter Activators; Huh7 NPC1 promoter luciferase reporter, 24 h; Potency, µM (titrated, usually from 9.22 µM), hits mostly activators; 2.4% of 320,000 active; also: nearly all actives have a fitted effect of over 60% in size
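Luminescence from an NPC1 promoter-driven luciferase reporter in stably transfected Huh7 cells was measured after 24 h compound treatment at 37 °C, followed by 10 min ambient incubation with luciferase detection reagent.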
FLuc modulator: qHTS profiling assay for firefly luciferase inhibitor/activator using purifed enzyme and Km concentrations of substrates (counterscreen for miR-21 project); purified FLuc, Km substrates, luminescence inhibition; 6.9% of 360,000 active; Potency, µM (titrated, usually from 57.5 µM), most hits filed as inhibitors; also: nearly all actives have a fitted effect of over 55% in size
Target sequence (P08659 whole entry, looked up): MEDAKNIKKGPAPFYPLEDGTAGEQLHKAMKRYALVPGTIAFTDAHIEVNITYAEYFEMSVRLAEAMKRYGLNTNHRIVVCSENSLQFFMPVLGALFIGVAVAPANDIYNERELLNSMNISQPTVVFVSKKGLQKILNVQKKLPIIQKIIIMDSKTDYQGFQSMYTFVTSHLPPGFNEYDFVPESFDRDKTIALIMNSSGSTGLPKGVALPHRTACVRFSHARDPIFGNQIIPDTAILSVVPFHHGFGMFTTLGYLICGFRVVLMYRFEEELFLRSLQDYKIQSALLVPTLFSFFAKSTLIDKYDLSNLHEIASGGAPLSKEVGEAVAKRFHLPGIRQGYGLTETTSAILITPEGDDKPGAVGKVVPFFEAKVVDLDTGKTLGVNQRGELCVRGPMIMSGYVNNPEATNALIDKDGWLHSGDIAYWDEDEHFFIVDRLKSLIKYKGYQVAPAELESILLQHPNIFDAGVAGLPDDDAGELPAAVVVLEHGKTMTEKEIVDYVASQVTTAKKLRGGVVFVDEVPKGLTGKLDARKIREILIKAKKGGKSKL
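Biochemical qHTS of compounds, final roughly 60 µM downward over six points, against 10 nM purified firefly luciferase using Km concentrations of substrates (10 uM D-luciferin, 10 uM ATP) in Tris acetate pH 7.5 buffer; luminescence output.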
SMN2 splice enh: qHTS Assay for Enhancers of SMN2 Splice Variant Expression. HEK293 SMN2-luciferase splicing reporter, luminescence, 30-36 h. Potency, µM (doses to about 46.1 µM), most hits filed as activators. 2.8% of 210,000 active. AID 1458, 2008; also: nearly all actives have a fitted effect of over 55% in size
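qHTS luciferase splicing reporter: luminescence rises when SMN2 exon 7 is included in transfected HEK293 cells. Compound exposure lasted 30-36 h at 37C, with 4.5 mM final sodium butyrate as control, followed by a ONE-Glo read.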
Hits are given with their value; n = inactive; u = inconclusive; x = no result given. Most compounds without a hit are left out; they make up all but 7.5% or so of the library. Calls follow the shape of the dose curve; as a rule, active = well fitted curve in the direction sought with a large enough effect; inconclusive = small, poorly fitted or top-dose-only effect, or another doubt; inactive = no such curve, though single readings can be large; an effect the other way counts as inactive or inconclusive.

SMILES	Rab9 prom act	ELG1 genotox	NPC1 prom act	FLuc modulator	SMN2 splice enh
CC(=O)c1c(C)[nH]c(C(=O)CN2C(=O)NC(C)(c3ccc4c(c3)OCCO4)C2=O)c1C (centres undefined)	n	u	n	n	x
COCC(=O)Nc1ccc(C(C)C)cc1	n	u	n	23.9µM	u
Oc1c(C(Nc2nc3ccccc3s2)c2ccco2)ccc2cccnc12 (centres undefined)	n	18.4µM	n	15.1µM	n
CCn1c(SCC(=O)c2ccc3c(c2)OCCO3)nnc1-c1ccco1	n	n	n	8.5µM	n
O=C(c1cc(COc2c(F)cccc2F)on1)N1CCC(c2ccccc2Cl)C1 (centres undefined)	n	n	n	u	x
CC(c1ccccc1)n1c(-c2ccncc2)n[nH]c1=S (centres undefined)	n	n	n	n	n
O=C(NC1CCCCC1)c1cc(-c2ccccc2Cl)on1	2.8µM	21µM	u	u	x
O=C(N/N=C/c1ccco1)c1cccc(N2CCCC2=O)c1	n	n	n	19µM	u
Cn1ccsc1=NC(=O)c1ccc(S(C)(=O)=O)c([N+](=O)[O-])c1	n	n	u	4.78µM	x
O=C(OC1CCS(=O)(=O)c2sccc21)c1ccccc1 (centres undefined)	n	n	n	n	n
C/C(=N\NC(=O)COc1ccc(C(C)(C)C)cc1)c1ccc(-n2ccnc2)cc1	u	n	n	0.379µM	u
CCOC(=O)N1CCN(C(=O)CN2C(=O)c3ccccc3S2(=O)=O)CC1	n	u	n	n	x
OCCN1CCN(Cc2cc(Cl)c3cccnc3c2O)CC1	n	n	n	n	n
COc1cccc(CNC(=O)Cc2ccc(NC(=O)C3=C(C)OCCS3)cc2)c1	3.16µM	u	u	1.9µM	x
Cc1ccc(S(=O)(=O)Nc2cc(=O)[nH]c(SCC(=O)Nc3cccc(C)c3)n2)cc1	n	n	n	19µM	x
CCOC(=O)C1CCN(C(=O)c2ccc(Cl)c(S(=O)(=O)N3CCOCC3)c2)CC1	n	n	n	n	n
COc1ccccc1NCC(=O)c1ccc(Cl)cc1	n	n	n	17µM	x
COCCN(C(=O)COC(=O)Cc1cccc2ccccc12)c1c(N)n(Cc2ccccc2)c(=O)[nH]c1=O	n	n	n	n	x
CN(Cc1ccc2nonc2c1)Cc1nc(CC2CC2)no1	n	n	n	n	x
COc1ccc(-c2cc(=O)n3[nH]cnc3n2)cc1	x	x	x	15.1µM	x
CCCCN(C(=O)CSc1n[nH]c(-c2ccc(C)cc2)n1)c1c(N)n(CCCC)c(=O)[nH]c1=O	n	u	n	8.5µM	x
Cc1ccc(OCC(=O)NCCO)cc1C	n	n	n	n	n
O=C(CNC(=O)c1ccccc1F)OCc1nc2ccc(Cl)cc2n1CCO	n	n	n	n	x
O=C(/C=C/c1ccccc1)Nc1scc(-c2ccccc2)c1C(=O)O	1.6µM	n	2.5µM	3µM	11µM
CCc1ccccc1N(C)C(=O)Nc1cn(CC(C)C)c(=O)c2ccccc12	x	x	x	n	x
SMILES	Rab9 prom act	ELG1 genotox	NPC1 prom act	FLuc modulator	SMN2 splice enh
COc1cccc(NC(=O)Cn2cc(C=O)c3ccccc32)c1	n	n	n	n	x
CCS(=O)(=O)N1CCC2(CC1)OC(=O)C(C)=C2C(=O)NCc1ccc(OC)c(OC)c1	x	x	x	n	x
CCOC(=O)c1c(C)[nH]c(C)c1C(=O)CSc1nnc(-c2ccncc2)n1Cc1ccccc1	n	n	n	n	n
CN(c1ccccc1)S(=O)(=O)c1nnc(NC(=O)c2ccccc2)s1	x	x	x	0.19µM	x
N/C(CC1CC1(Cl)Cl)=N\OC(=O)c1ccccc1 (centres undefined)	n	n	n	u	x
CCOC(=O)N1CCN(C(=O)COc2ccc3ccccc3c2Br)CC1	n	n	n	n	x
C=CCNc1nc(NC(C)(C)CO)nc(OCC)n1	n	n	n	n	n
N#C/C(=C\c1ccc(O)c(O)c1)C(=O)Nc1ccccc1	n	u	n	u	22µM
O=C1CCCc2c1sc1nc3n(c(=O)c21)CCCCC3	n	u	u	n	n
O=C(Cc1ccccc1)c1c[nH]c(C(=O)NCCCn2ccnc2)c1	n	n	n	n	n
O=c1c([N+](=O)[O-])cccn1Cc1cccc(Cl)c1	n	n	n	n	n
Cc1ccc2nc(C)c(C(=O)N/N=C/c3ccc(C(=O)O)cc3)cc2c1	u	n	n	5.36µM	x
O=C(Nc1ccc2c(c1)OCO2)c1ccc(Cl)cc1Cl	n	n	n	n	x
C/C(=N/NC(=O)c1cnccn1)c1ccncc1	n	n	n	n	n
CCC(=O)Nc1ccc2c(c1)ncn2-c1ccc(OC)cc1	n	18.4µM	n	26.9µM	12.6µM
C/C(=C\C(=O)c1ccc(Cl)cc1)Nc1ccc(N2CCOCC2)cc1	n	n	n	n	n
Cc1nn(-c2ccccc2)c2c1C(c1ccc(F)cc1F)C(C#N)=C(N)O2 (centres undefined)	n	n	n	n	n
CCCn1nnnc1SCC(=O)N1CCCc2ccccc21	n	14.6µM	n	u	n
Cc1cnc2c(c1SCC(=O)N(C)c1ccccc1)c(=O)n(C)c(=O)n2C	x	x	x	n	x
COc1ccc(C(CC(=O)NCCCN2CCOCC2)NS(=O)(=O)c2ccc(C)cc2)cc1 (centres undefined)	n	n	n	n	n
C/C(CC(=O)Nc1ccccc1-c1ccccc1)=N\NC(=O)COc1ccc(C)cc1Br	n	23µM	n	n	n
Cc1ccc(C2=Nc3ccccc3N(CC(=O)NCc3ccc(Cl)cc3)C(=O)C2)cc1C	x	x	x	n	x
COc1cccc(NC(=O)NCc2ccccc2F)c1	u	u	n	17µM	n
COc1ccc(CNC(=O)c2cc3c(s2)CS(=O)C3)cc1 (centres undefined)	n	n	n	n	n
Cc1nnsc1C(=O)NNc1ccc(C(C)(C)C)cc1	n	n	n	n	x
SMILES	Rab9 prom act	ELG1 genotox	NPC1 prom act	FLuc modulator	SMN2 splice enh
Cc1ccc(/C=C(\C#N)C(=O)Nc2ccc(Br)cc2)o1	x	x	x	n	3.16µM
O=c1c(Br)c(N2CCCCC2)cnn1-c1ccccc1	2µM	u	3.55µM	15.1µM	x
CCN(C(=S)Nc1cccc(C)c1)c1ccccc1	n	n	n	n	n
Cc1[nH]c2ccccc2c1C(=O)COC(=O)C1CCC1	n	n	n	15µM	x
CCC(=O)Nc1nnc(CCc2ccccc2)s1	n	n	n	n	u
O=C(CSc1ccc(-c2nc3ccccc3[nH]2)cn1)N1CCN(C(=O)c2ccco2)CC1	n	n	n	11µM	n
CN(C)c1ccc(/C=N/NS(=O)(=O)c2ccc(Br)cc2)cc1	n	n	n	n	x
Cc1nnc(SCC(=O)c2ccc(C(C)C)cc2)s1	u	n	n	9.5µM	n
CN(C)CCCNc1ncnc2c1cnn2-c1ccccc1	n	u	n	u	n
